# Screening data as filed in PubChem BioAssay.
# Pf growth 48h: Primary qHTS for delayed death inhibitors of the malarial parasite plastid, 48 hour incubation | P. falciparum luciferase growth in erythrocytes, 48 h | Potency, µM (titrated, usually from 28.7 µM), usual class: inhibitors | 5.9% of 310,000 active
#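 Erythrocytes infected with P. falciparum carrying an integrated firefly luciferase reporter (2% hematocrit, 0.1% parasitemia final) were exposed to compounds in RPMI 1640 with 0.5% Albumax at 37 C, 5% CO2. Growth inhibition was scored as reduced luminescence.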
# Pf growth 96h: Primary qHTS for delayed death inhibitors of the malarial parasite plastid, 96 hour incubation | P. falciparum luciferase reporter growth, 96 h | AID 504834, 2011 | Potency, µM (titrated, usually from 28.7 µM), actives largely listed as inhibitors | 6.9% of 320,000 active
#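 Delayed-death screen, second-generation endpoint: infected erythrocytes, 2% hematocrit, 0.05% parasitemia final; 96 hours at 37 C, 5% CO2; luciferase detection reagent; luminescence decrease equals reduced growth.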
# Cycloheximide cs: Cycloheximide Counterscreen for Small Molecule Inhibitors of Shiga Toxin; cell reporter, cycloheximide protein synthesis inhibition counterscreen; 12% of 300,000 active; max response, %; AID 2314, 2010; in the data active means max response mostly above about 13%, no sharp cut-off; inactive means mostly below about 14%; further: read at 38.3 µM for the half of the compounds with a filed dose
# Shiga toxin inh: A qHTS for Small Molecule Inhibitors of Shiga Toxin; Vero cells, Shiga toxin protein synthesis inhibition reporter; inhibition, % at 38.7 µM; 9.2% of 290,000 active; in the data active means inhibition mostly above about 28%, no sharp cut-off; inactive means mostly below about 43%
# HCV inh: qHTS Assay for Inhibitors of Hepatitis C Virus (HCV); Huh7.5.1 HCVcc-Cre infection, luciferase reporter, 44 h; Potency, µM (series often up to 41.8 µM), actives largely listed as inhibitors; 3.4% of 340,000 active
#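 Cells seeded at 1,000/well and cultured 4 h, then compounds added followed by HCVcc-Cre virus (~0.5 moi). After 44 h further culture, luciferase substrate was added, plates held 15 min at room temperature, and luminescence read for 15 sec.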
# HCMV inh: qHTS Assay for inhibitors of the human cytomegalovirus (HCMV) | HFF cells, HCMV-luciferase reporter, 72 h; hits give low values | activity change, negative = inhibition, % at 57.5 µM | 4.5% of 410,000 active | AID 1259415, 2018; in the data active means activity change below about -60%; inconclusive means no clear call, values can overlap the other calls; inactive means above about -39%
#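 Screen run at 2 compound doses on HFFs infected with reporter HCMV, MOI 1 PFU/cell. Luciferase activity from cell lysates at 72 h post infection gave inhibition relative to buffer-only and Salinomycin wells.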
# Hits are given with their value; n = inactive; u = inconclusive; x = not tested or not shown; [ ] = remark or other dose. An excerpt weighted towards active compounds, which were near 21% of everything screened. Unless noted, the call rests on the fitted dose curve; in most records, active means well fitted inhibition curve with a large enough effect; inconclusive means small, poorly fitted or top-dose-only effect, or another doubt; inactive means no such curve, though single readings can be large or run the other way.
SMILES,Pf growth 48h,Pf growth 96h,Cycloheximide cs,Shiga toxin inh,HCV inh,HCMV inh
CCOC(=O)CN(C(=O)COc1nc(-c2ccccc2)cc(C)c1C#N)c1ccccc1,u,u,n,n,n,n
COc1ccc(-c2c(C)nc3c(-c4ccsc4)cnn3c2N)cc1,n[0.00184 µM],n,33.3,85.2,n,n
CCOC(=O)NNc1nncc2ccccc12,n,n,x,x,n,n
CCc1ccc(OCCNC(=O)c2cccs2)cc1,n,x,40.5,53.0,n,n
CCOC(=O)C1CCCN(S(=O)(=O)c2ccccc2)C1 (configuration not stated),n,n,n,n,n,n
CCOC(=O)c1c(C)[nH]c(N=Nc2cccc(C)c2)c1C,n,x,64,130,n,n
CCOc1ccc(CCNC(=O)Cn2ncc3c(=O)oc4ccc(C)cc4c32)cc1,x,x,x,x,x,n
C/C(=N\NC(=O)COc1ccccc1)c1ccc(O)cc1,n,n,n,n,n,n
Cc1cc(Br)ccc1OCCCCN1CCCCC1,u,n,n,n,10µM,n
Cc1ccc(C)c(-n2c(-c3ccco3)n[nH]c2=S)c1,x,x,x,x,n,n
COC(=O)C1CCN(C(=O)CSc2ccccc2)CC1,n,u,n,n,n,n
CC(C)C(c1nnnn1C(C)(C)C)N1CCC(Cc2ccccc2)CC1 (configuration not stated),9.3µM,n,n,n,n,u
COc1ccc(-c2sc3cc4c(cc3c2C#CCO)OCO4)cc1,n,u,x,x,11.2µM,n
CCOc1ccc(-c2nnc(N)s2)cc1,n,n,25,142,n,n
O=C(Nc1cccnc1)c1ccc(F)cc1,n,n,n,n,n,n
Cc1cc(C(=O)Nc2ccccc2Cl)n(-c2ccccc2)n1,n,n,n,n,n,n
O=[N+]([O-])c1cc(-c2nnc(N3CCOCC3)c3ccccc23)ccc1N1CCOCC1,n[5.75 µM],n,n,n,u,n
COc1ccc(OC)c(CCNC(=O)Cn2nc(C)c3c(C)n(-c4ccccc4)nc3c2=O)c1,n,u,n,n,u,u
CSc1ccc(-c2ccco2)nn1,n,n,24.8,127.3,n,n
O=C(Nc1cc(S(=O)(=O)N2CCOCC2)ccc1N1CCCC1)C1CC1,n,n,n,n,n,n
Cc1cc(N)n(-c2ccc(C(=O)O)cc2)n1,n,u,n,n,n,n
O=C1C=C(N2CCCCC2)C2(CCCCC2)O1,n,n,n,n,n,n
Cc1ccc(-n2c(SCC(=O)Nc3cc(C)on3)nc3c(c2=O)SC(C)C3)cc1 (configuration not stated),0.83µM,u,n,n,n,n
Nc1nc(Oc2ccc(F)cc2)c(Br)c(=O)[nH]1,n,u,n,n,n,n
C[C@@H](NC(=O)c1ncn(Cc2ccccc2)c1C(=O)N[C@H](C)c1ccccc1)c1ccccc1,13µM,u,x,x,u,n
SMILES,Pf growth 48h,Pf growth 96h,Cycloheximide cs,Shiga toxin inh,HCV inh,HCMV inh
Cc1cc(C)n(C(C)CC(=O)Nc2ccc(C)c(N(C)C)c2)n1 (configuration not stated),x,x,x,x,x,n
CCC(=O)N1N=C(c2ccc(NS(=O)(=O)c3ccc(C)cc3)cc2)CC1c1ccco1 (configuration not stated),x,x,x,x,11µM,n
CNc1ccccc1C(C)(C)c1cc(C)[nH]n1,n,n,n,n,n,-65
COc1cccc(-c2nc3ccc(C(=O)NC(C)Cc4cccnc4)cc3o2)c1 (configuration not stated),n,n,29.2,28.0,n,n
C/C(=N/NC(=O)c1ccccn1)c1ccc(O)cc1,n,n,32,60,n,n
CCN1CCN(c2cc(C)c3cc(NC(=O)/C=C/c4ccc(OCCC(C)C)cc4)ccc3n2)CC1,x,x,x,x,x,-79
